# Rows were chosen to be rich in hits. Some 27% of all compounds tested hit in one or more screens of this group.
# Cav32 inh = Cav3.2 calcium influx blockers – cell-based, Fluo-4 calcium fluorescence, FDSS, MLSMR library, primary screen. Voltage-dependent T-type calcium channel subunit alpha-1H (Homo sapiens), O95180. Cav3.2-expressing cells; active compounds read low. B-score at 10 µM. 100,000 compounds, 4% hits. AID 449739, 2010;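 active = single-dose well whose peak fluorescence ratio is a statistical outlier from its plate by either plate-standardised score or position-corrected B-score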
# CYP2C9 act = human CYP2C9 activators, primary screen, biochemical, luminescence; Cytochrome P450 2C9 (Homo sapiens), P11712; recombinant CYP2C9, luciferin-H conversion; active compounds read high; factor 1 = untreated enzyme, 0 = blocked; activation factor at 5 µM; 96,000 compounds, 1.4% hits; AID 1024, 2008;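 active = activation factor of 2 or more for CYP2C9 at a 5 µM dose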;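 note: 0 = sulfaphenazole-blocked wells and 1 = vehicle-only wells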
# CYP2C19 inhib = blockers of cytochrome P450 2C19 activity – biochemical, luminescence, ADME assay, primary screen; CYP2C19 Supersomes, luciferin-H EGE luminescence, 30 min; inhibition, % at 5 µM; 96,000 compounds, 21% hits; AID 778, 2007;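 active = CYP2C19 inhibition above a set limit at 5 µM in the primary screen, cut at about 50% in these data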;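 note: plate controls were negative control wells for no effect and 2.5 mM tranylcypromine positive control for full effect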
# CYP2C19 act = human CYP2C19 activators, primary screen, biochemical, luminescence. Cytochrome P450 2C19 (Homo sapiens), P33261. recombinant CYP2C19, luciferin-H EGE luminescence; active compounds read high; 0 = fully inhibited enzyme, 1 = untreated enzyme. activation factor at 5 µM. 96,000 tested, under 10 active;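 active = activation factor of at least 2 at 5 µM in the primary screen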;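 note: 0 = wells with 2.5 mM tranylcypromine and 1 = vehicle-only wells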
# CYP2C9 inhib = blockers of cytochrome P450 2C9 activity – biochemical, luminescence, ADME assay, primary screen | P11712 | CYP2C9 Supersomes, luciferin-H conversion | AID 777, 2007 | inhibition, % at 5 µM | 96,000 compounds, 20% hits;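 active = blocking of liver enzyme CYP2C9 beyond about 50% at 5 µM, limit read from the data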
# Active calls of the source: *; · = no result given.
SMILES,Cav32 inh,CYP2C9 act,CYP2C19 inhib,CYP2C19 act,CYP2C9 inhib
CCOc1ccccc1N1CCN(Cc2ccco2)CC1,0.214,0.8,51.1*,0.5,16.2
O=C(CN1CCCCC1)N1CCN(C(=O)CN2CCCCC2)CC1,1.06,1.3,-18.0,1.2,-28.4
COc1ccc(C2/C=C\CN(Cc3ccco3)CC(=O)N2Cc2ccc(F)cc2)cc1 (stereo not given),-0.893,·,·,·,·
CCOC(=O)CSc1ncc(-c2ccccc2)cn1,1.57,0.8,24.4,0.8,19.6
CCOc1ccc(S(=O)(=O)N(CC(N)=O)c2ccc(C)cc2)cc1,1.12,0.6,71.2*,0.3,41.3
O=C(CN1C(=O)COc2ccccc21)NCCCN1CCc2ccccc2C1,1.68,1,5.9,0.9,2.6
CCc1c(O)nc2sc3ccccc3n2c1=O,·,1,-7.2,1.1,0.9
CN(c1ccccc1C(=O)Nc1ccc2c(c1)OCO2)S(C)(=O)=O,0.0599,·,·,·,·
CC(C)NC(=O)Cn1c(SCC(=O)N2CCCc3ccccc32)nc2ccccc21,0.447,0.2,58.4*,0.4,84.9*
Cc1cc(C)c(C#N)c(SCC(=O)c2cccs2)n1,-1.46,0.4,96.2*,0,61.8*
COc1ccc(C(C)=O)cc1COC(=O)c1cccc(N(C)C)c1,-3.47,0.2,71.5*,0.3,79.4*
O=C(CCS(=O)(=O)c1ccc(Cl)cc1)Oc1ccc2c(c1)OCO2,0.113,0.7,24.1,0.8,34.6
O=C(c1cccs1)N1CCCC1,1.06,·,·,·,·
Cc1ccc2c(n1)sc1c(N)ncnc12,·,1,-6.3,1.1,-3.4
CC(C(=O)NCc1ccccn1)N1C(=O)c2ccccc2C1=O (stereo not given),0.671,0.9,28.3,0.7,8.2
Cc1cccc(NC(=O)c2cc(NC(=O)C3CC=CCC3C(=O)O)ccc2N2CCOCC2)c1 (stereo not given),0.132,1,2.7,1,-0.6
Cc1n[nH]c(C)c1CCOc1ccc(C(C)C)cc1,-5.39*,0.8,14.4,0.9,20.9
Cc1ccc(CNC(=O)C2CCC(=O)N2C2CCCCC2)cc1 (stereo not given),0.0184,1,32.4,0.7,-1.9
O=C(Nc1ccc(F)cc1)N1CCC(c2nc3c(nnn3Cc3cccc(Cl)c3)c(=O)[nH]2)CC1,-0.533,0.3,35.3,0.6,65.7*
COCCN1C(=O)N[C@@H](c2ccc(Br)cc2)C(C(C)=O)=C1C,-1.04,·,·,·,·
COc1ccccc1CCNC(=O)CSc1nc(-c2ccco2)cc(C(F)(F)F)n1,-0.851,0.9,3.4,1,5.0
O=C1CC(Sc2nnnn2-c2ccccc2)C(=O)N1c1cccc(Cl)c1 (stereo not given),0.0914,0.7,27.4,0.7,33.5
CCOc1cc(CNc2ccc3c(c2)CCC3)ccc1OC,-0.535,0.8,55.8*,0.4,23.4
COC(=O)C1=C2SC(C)C(=O)N2C(N)=C(C#N)C1c1ccc(OC)c(OC)c1 (stereo not given),0.553,0.4,28.6,0.7,56.3*
Cc1ccc(NC(=O)N2CCN(c3ccccn3)CC2)cc1,0.425,0.9,13.1,0.9,7.7
SMILES,Cav32 inh,CYP2C9 act,CYP2C19 inhib,CYP2C19 act,CYP2C9 inhib
COC(=O)[C@H](CCSC)NC(=O)NC1CCN(Cc2ccccc2)CC1,0.174,1.1,-22.6,1.2,-8.5
CCn1cc(S(=O)(=O)CC(=O)Nc2cccc(C)c2)c2ccccc21,-0.132,·,·,·,·
COc1c(S(=O)(=O)N2CCN(c3ccc(F)cc3)CC2)ccc(Cl)c1Cl,-1.93,0.9,61.1*,0.4,13.8
N#CCCN1CCN(S(=O)(=O)c2ccc3c(c2)OCCCO3)CC1,0.0128,0.9,81.7*,0.2,8.1
COc1ccccc1-n1nc(C(=O)O)c2ccccc2c1=O,0.402,1.1,-3.3,1,-8.4
CCC1Oc2ccc(C)cc2N(CC(=O)NCc2cccc(OC)c2)C1=O (stereo not given),-1.12,0.9,94.2*,0.1,13.9
Cc1ccccc1C(=O)N1CCN(c2ccc([N+](=O)[O-])c(N3CCOCC3)c2)CC1,2.02,0.4,54.6*,0.5,58.7*
COc1cccc(C(c2sc3nc(C)nn3c2O)N2CCN(c3ccccc3F)CC2)c1 (stereo not given),-2.14,·,·,·,·
Cc1ccc(-n2nnnc2SCc2ccccn2)cc1C,0.15,1,57.1*,0.4,0.6
CC1=CC(C)(C)N2C(=O)C3(SCC(=O)N3c3ccc(O)cc3)c3cc(C)cc1c32 (stereo not given),-7.43*,0,87.2*,0.1,97.2*
Cc1ccc(NC(=O)N(CCCN2CCOCC2)Cc2cccnc2)cc1C,0.298,0,100.4*,0,95.9*
O=C(CSc1ncccn1)N1CCN(Cc2ccccc2)CC1,0.277,·,·,·,·
CC1(C)CC(n2c(NCCO)nc3c(c2=O)C2(CCCC2)Cc2ccccc2-3)CCO1 (stereo not given),-4.29*,0.2,83.5*,0.2,84.4*
Cc1ccc(C(C(=O)NC2CCCC2)N(C(=O)CCC(=O)Nc2cc(C)on2)c2ccccc2)cc1 (stereo not given),0.548,·,·,·,·
COc1cccc(OCC(O)CN2CCC(Cc3ccccc3)CC2)c1 (stereo not given),-4.22*,1,-4.3,1,-1.1
O=C1CC(c2ccccc2)n2nc(NC(=O)C3CCCO3)nc2N1 (stereo not given),-0.617,0.2,91.0*,0.1,79.2*
COc1ccc(/C=N/n2cncn2)cc1CSc1ccccn1,-0.432,0.6,83.0*,0.2,35.2
CCc1ccc(C(=O)c2oc3nc(C)cc(C)c3c2N)cc1,-1.05,·,·,·,·
CCCN(CCC)C(=O)CC(c1ccccc1)c1ccc(C)cc1O (stereo not given),-5.71*,0.5,42.7,0.6,51.5*
COc1ccc(NC(=O)CSc2nc(C)c3c(c2C#N)CCCC3)cc1,-0.724,0.8,19.9,0.8,21.0
O=c1cc(-c2ccc(O)cc2)oc2ccccc12,-0.388,·,·,·,·
CSc1nc2[nH]c3c(c2c2ncnn12)CCCC3,·,0.8,8.2,0.9,20.4
COC(=O)c1ccc(OC(=O)c2ccco2)cc1,-0.368,0.9,6.7,0.9,5.8
CCOC(=O)C1CCCN(CCC(=O)Nc2ccc(C)cc2)C1 (stereo not given),0.556,·,·,·,·
CCO[C@H]1OC(C(=O)NCc2ccccc2)=C[C@@H](C(C)(C)C)[C@@H]1CCCO,-0.124,·,·,·,·
CCC(Sc1nc(N)c(NC(=O)c2ccc(OC)c(OC)c2)c(=O)[nH]1)C(=O)OC (stereo not given),-0.125,1.1,-14.1,1.1,-10.4

# Source: PubChem
